# About 83,000 compounds went through this panel and 20% of them were active in at least one assay; those are over-represented in the sample as a whole.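 The endpoint reported here, percent growth, reads 100 for growth as untreated, 0 for no net growth and -100 for all cells dead.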 Unmarked numbers belong to inactive results. Calls of active or inactive are those of the source. How the source made its calls: active means growth percent below 10; inactive means the rest.
# What was measured:
# Assay in all cases: NCI-60 one-dose screen, 48 h (100 = growth as untreated, 0 = no growth, -100 = all killed)
# Conditions in all cases: 10 µM unless noted
# [1] = test system: SR leukemia
# [2] = test system: RPMI-8226 leukemia
# [3] = test system: OVCAR-8 ovarian
# [4] = test system: OVCAR-5 ovarian
# [5] = test system: OVCAR-4 ovarian
# [6] = test system: SK-OV-3 ovarian
# [7] = test system: HS 578T breast
# [8] = test system: NCI/ADR-RES ovarian
# [9] = test system: T-47D breast
# [10] = test system: BT-549 breast
# [11] = test system: MDA-MB-435 melanoma
# [12] = test system: SW-620 colon
# [13] = test system: MCF7 breast
# [14] = test system: HCT-116 colon
# [15] = test system: HCC-2998 colon
# [16] = test system: KM12 colon
# [17] = test system: OVCAR-3 ovarian
# [18] = test system: IGROV1 ovarian
SMILES,growth [1],growth [2],growth [3],growth [4],growth [5],growth [6],growth [7],growth [8],growth [9],growth [10],growth [11],growth [12],growth [13],growth [14],growth [15],growth [16],growth [17],growth [18] [%]
Cn1cc(-c2nn3cc(-c4ccncc4)nc3s2)c2cc(F)ccc21,1.87% (active),55.3%,58.6%,100%,72.8%,92.7%,86.7%,78.7%,41.4%,64.6%,83.2%,68.9%,18.2%,45.7%,91.4%,81.8%,–,–
Brc1cccc(-c2cc(-c3ccc4c(c3)OC=CO4)[nH]n2)c1,27.6%,22.5%,42.3%,71.5%,82.1%,67.9%,58.8%,15.3%,44.3%,63.8%,-25.2% (active),31.5%,10.1%,23.3%,59.8%,38.1%,–,–
Cn1cc(C2=C(c3coc4cc(Br)ccc34)C(=O)NC2=O)c2ccccc21,29.5%,98.9%,87.2%,113%,100%,53.5%,52.8%,59.2%,70%,82.6%,8.23% (active),42.1%,51.2%,57.4%,104%,80.5%,72.7%,–
CC(C)(C)OC(=O)Nc1ccc(-c2cccc(Oc3ccc4nnc(Cl)n4n3)c2)cc1,36%,43.2%,71.3%,100%,63.7%,95.5%,94.5%,70.8%,59.3%,58.8%,83.7%,97.3%,74.8%,43.9%,109%,88.2%,–,–
N#Cc1c(-c2cccs2)cc(-c2cnccn2)nc1SCC(=O)N/N=C/c1ccc(Cl)cc1,87.1%,97.6%,104%,112%,105%,114%,103%,102%,93.8%,107%,103%,93.1%,84.6%,57.8%,119%,96.5%,117%,–
C/C(=N\NC(N)=S)c1nnn(-c2ccc([N+](=O)[O-])cc2)c1C,110%,103%,98.6%,98.7%,108%,104%,96.3%,–,92%,95.5%,102%,94.9%,–,98.6%,100%,96.8%,–,100
CCC(=C(c1ccc(OCCN(C)C)cc1)c1ccc(OCCN(C)C)cc1)c1ccc(Cl)cc1,-43% (active),-43.8% (active),-21.5% (active),-48.7% (active),-20.1% (active),95.5%,-36.1% (active),-25.7% (active),-56% (active),–,-88.6% (active),-72.4% (active),–,-67.7% (active),-72.4% (active),-49.1% (active),-34.8% (active),–
COc1cccc2c1[C@H](OC)[C@]13O[C@@]1(C2=O)[C@H](O)[C@H](C)[C@@](O)(C(=O)[C@@H]1O[C@H]1C)[C@@H]3O,-30% (active),-27.5% (active),-13.2% (active),6.04% (active),-13.3% (active),-10.4% (active),-30% (active),-23% (active),-11.8% (active),-39.6% (active),-72.7% (active),-14.7% (active),-21.3% (active),-26.8% (active),-79.3% (active),-31.1% (active),-34.6% (active),–
CCCCCCN1C=C/C(=C\C(=O)n2ccc3ccccc32)c2ccccc21,54.3%,12.7%,73.8%,90.9%,33.3%,59.9%,84.9%,–,31.1%,–,84%,–,29.2%,48.4%,34.6%,67.1%,58.4%,–
CC(=O)C1=C(C)NC(NNc2ccccc2)=NC1c1ccc([N+](=O)[O-])cc1 (stereo not given),62.4%,92.4%,91.1%,95.9%,84.3%,106%,99.6%,91.4%,83.3%,103%,77%,73.6%,75%,85.7%,97%,67.3%,99.7%,–
